# Measured values taken from PubChem BioAssay (EPA / NIEHS).
# The source made the active and inactive calls. Rule for the calls: active = hit-call score of the fitted dose curve at least 0.9, where 1 is the maximum; inconclusive = response in the unintended direction; inactive = score below 0.9.
# Test system: rat CYP2C6, gene 293989
# Assay: NVS_ADME_rCYP2C6: NovaScreen (NVS) CYP450-related Enzyme Activity (ADME) Assay for rat CYP2C6 (AID 2283120)
# Procedure: NVS_ADME_rCYP2C6 is a biochemical, single-readout assay that uses extracted gene-proteins in a cell-free assay. Measurements were taken 1 hour after chemical dosing in a 96-well plate.NVS_ADME_rCYP2C6 is one of one assay component(s) measured or calculated from the NVS_ADME_rCYP2C6 assay. It is designed to make measurements of enzyme activity, a form of enzyme reporter, as detected with fluorescence intensity signals by Fluorescence technology.Data from the assay component NVS_ADME_rCYP2C6 was analyzed into 1 assay endpoint. This assay endpoint, NVS_ADME_rCYP2C6, was analyzed in the positive analysis fitting direction relative to Acetonitrile as the negative control and baseline of activity. Using a type of enzyme reporter, loss-of-signal activity can be used to understand changes in the enzymatic activity as they relate to the gene Cyp2c6v1. Furthermore, this assay endpoint can be referred to as a primary readout, because this assay has produced multiple assay endpoints where this one serves a enzymatic activity function. To generalize the intended target to other relatable targets, this assay endpoint is annotated to the cyp intended target family, where the subfamily is xenobiotic metabolism.
# Binding assays used specific radioligands (tritiated, iodinated) with non-radioactive competitive displacement ligands in agonist or antagonist protocols (as indicated) and various reference compounds and inhibitors to titrate specific binding to receptors and transporters. Most enzyme assays (CYPs, kinases, phosphatases, proteases, HDACs) used recombinant protein and specific substrates (fluorescence mostly, some colorimetric and radioactive) and inhibitors, followed by a biochemical separation of substrate and product. All assays for the biochemical HTS were initially run in duplicate at a single concentration (10 uM for CYP450 assays and 25 uM for all others). Assay-chemical combinations meeting a pre-defined threshold (e.g., 30% inhibition and other criteria defined below) were then run in singleton concentration-response format with maximum concentration of 20 uM for CYPs and 50 uM for all others. Each assay was run with positive and negative controls, and concurrent controls on every plate. The follow-up (secondary) screen tested active chemical-pairs in concentration series, as well as a few additional assays not tested in the primary screen, some selected negative inactives, and several cases re-run in the concentration series for confirmatory purposes.
row,Compound,AC50
1,COC(=O)c1c(C(F)F)nc(C(F)(F)F)c(C2=NCCS2)c1CC(C)C,3590 nM (active)
2,CC(C)NC(=O)N1CC(=O)N(c2cc(Cl)cc(Cl)c2)C1=O,2380 nM (active)
3,CCCCOCN(C(=O)CCl)c1c(CC)cccc1CC,3340 nM (active)
4,CCOP(=S)(OCC)Oc1nc(Cl)n(C(C)C)n1,837 nM (active)
5,CCN(CC)C(=O)C(C)Oc1cccc2ccccc12 (configuration not stated),4210 nM (active)
6,COP(=S)(OC)Oc1ccc([N+](=O)[O-])c(C)c1,177 nM (active)
7,CCNP(=S)(OC)O/C(C)=C/C(=O)OC(C)C (configuration not stated),151 nM (active)
8,CSC(=O)c1c(C(F)F)nc(C(F)(F)F)c(C(=O)SC)c1CC(C)C,2990 nM (active)
9,COP(=S)(OC)SCn1nnc2ccccc2c1=O,634 nM (active)
10,CCN(CC)c1nc(C)cc(OP(=S)(OC)OC)n1,723 nM (active)
11,CO/N=C(/C1=NOCCO1)c1ccccc1Oc1ncnc(Oc2ccccc2Cl)c1F,1740 nM (active)
12,CCCCC(O)(Cn1cncn1)c1ccc(Cl)cc1Cl (configuration not stated),3590 nM (active)
